Source: PubChem BioAssay (NCATS)
Records with an inconclusive call do not appear. The source made the active and inactive calls. Calls follow the shape of the dose curve; as a rule, active = well fitted inhibition curve with a large enough effect; inconclusive = small, poorly fitted or top-dose-only effect; inactive = flat fitted curve, though single readings scatter. Where a SMILES comes first, the peptide text is derived from it. [ ]: non-standard residue; d: D form. ξ: configuration not given here. ξPhe(βξ-Me) = CC(c1ccccc1)C(N)C(=O)O; GABA = NCCCC(=O)O

What was measured:
CRL-7250 = normal cell line; assay: Cytotoxic Profiling of Annotated Libraries Using Quantitative High-Throughput Screening (AID 1296008); settings: Five cell lines viability, CellTiter-Glo ATP luminescence, 48-72 h; max response: hits give low values; as to max response: % is scaled to controls: 0 for no effect and ±100 for the full control effect
Outline: (§1)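 Cytotoxicity was measured as CellTiter-Glo ATP luminescence, read after 10 min at room temperature. Compound treatment of the cells lasted 48 or 72 hr at 37 degrees Celsius in a qHTS format.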

HEK293 = assay: as above; settings: Five cell lines viability, CellTiter-Glo ATP luminescence, 48-72 h; max response: hits give low values
Outline: as §1

HaCat [1] = assay: as above; settings: Five cell lines viability, CellTiter-Glo ATP luminescence, 48-72 h; max response: hits give low values
Outline: as §1

KB-3-1 = assay: as above; settings: Five cell lines viability, CellTiter-Glo ATP luminescence, 48-72 h; max response: hits give low values
Outline: as §1

NIH3T3 = assay: as above; settings: Five cell lines viability, CellTiter-Glo ATP luminescence, 48-72 h; max response: hits give low values
Outline: as §1

HACAT [2] = assay: qHTS assay to identify novel small-molecules to repurpose for Merkel cell carcinoma treatment (AID 1296009); settings: MCC and control cell lines, CellTiter-Glo viability, 72 h; at 44.8 µM (top of the series) unless noted
Outline: (§2)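 Cell viability measured by CellTiter-Glo following 72 hr compound treatment at 37 degree celsius, with NPC and MIPE libraries tested in 8- and 11-point concentration series.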

HEK293T = assay: as above; settings: MCC and control cell lines, CellTiter-Glo viability, 72 h; series mostly up to 44.8 µM
Outline: as §2
Also: nearly all actives have a fitted effect of over 60% in size.

CO[C@@H](Cc1ccc(OCCc2nc(-c3ccccc3)oc2C)c2ccsc12)C(=O)O
inactive: outcome (CRL-7250) | outcome (HEK293) | outcome (HaCat [1]) | max response (KB-3-1) -3.49% | outcome (NIH3T3) | outcome (HACAT [2]) | Potency (HEK293T)

CC(C)CC1NC(=O)C(C(C)c2ccccc2)NC(=O)C(C(C)C)NC(=O)C(C)NC(=O)CCCNC(=O)C(Cc2c[nH]c3ccccc23)NC(=O)C(C)NC1=O (stereo not drawn) (cyclo([GABA]AV[ξPhe(βξ-Me)]LAW); configuration not given here)
inactive: max response (CRL-7250) -5.31% | outcome (HEK293) | outcome (HaCat [1]) | outcome (KB-3-1) | max response (NIH3T3) 3.96% | outcome (HACAT [2]) inactive [at 17.4 µM] | Potency (HEK293T)

C=C(C(=O)O)[C@@H]1CC=C2CCC[C@H](C)[C@@]2(C)C1
inactive: max response (CRL-7250) -11.2% | outcome (HEK293) | outcome (HaCat [1]) | max response (KB-3-1) 4.53% | outcome (NIH3T3) | outcome (HACAT [2]) | Potency (HEK293T)

CC1CC(O)C2(C)C(C(=O)O)=CCCC2C1(C)CCc1ccoc1 (centres undefined)
inactive: max response (CRL-7250) 0.739% | outcome (HEK293) | outcome (HaCat [1]) | outcome (KB-3-1) | max response (NIH3T3) -2.92% | outcome (HACAT [2]) | Potency (HEK293T)

CC(C)(O)/C=C1/C(=O)C(C)(C)C(=O)C(C)(C)C1(O)O[C@@H]1O[C@H](COC(=O)c2cc(O)c(O)c(O)c2)[C@@H](O)[C@H](O)[C@H]1O (some centres undefined)
inactive: max response (CRL-7250) -11.2% | outcome (HEK293) | outcome (HaCat [1]) | outcome (KB-3-1) | max response (NIH3T3) 4.71% | outcome (HACAT [2]) inactive [at 17.4 µM] | Potency (HEK293T)

O=C(/C=C/c1c(C(=O)O)[nH]c2cc(Cl)cc(Cl)c12)Nc1ccccc1
inactive: max response (CRL-7250) -11.7% | outcome (HEK293) | outcome (HaCat [1]) | outcome (KB-3-1) | outcome (NIH3T3) | outcome (HACAT [2]) | Potency (HEK293T)

NC(=O)c1cccc(-c2cc(O)cc(OC(=O)NC3CCCCC3)c2)c1
inactive: outcome (CRL-7250) | outcome (HEK293) | outcome (HaCat [1]) | outcome (KB-3-1) | max response (NIH3T3) -15.7% | outcome (HACAT [2]) inactive [at 17.4 µM] | Potency (HEK293T)

COc1cc(/C=C/C(=O)OC2CC(C)=C(C(=O)O)/C2=C/CO[C@@H]2O[C@H](CO)[C@@H](O)[C@H](O)[C@H]2O)ccc1O (some centres undefined)
inactive: max response (CRL-7250) 4.12% | outcome (HEK293) | outcome (HaCat [1]) | outcome (KB-3-1) | outcome (NIH3T3) | outcome (HACAT [2]) inactive [at 17.4 µM] | Potency (HEK293T)

CC(=O)O[C@@H]1C[C@]2(C)[C@@]3(CCC4[C@@]5(C)CC[C@H](O[C@@H]6O[C@H](C(=O)O)[C@@H](O)[C@H](O[C@@H]7O[C@H](CO)[C@H](O)[C@H](O)[C@H]7O[C@@H]7O[C@@H](C)[C@H](O)[C@@H](O)[C@H]7O[C@@H]7OC[C@](O)(CO)[C@H]7O)[C@H]6O[C@@H]6O[C@H](CO)[C@H](O)[C@H](O)[C@H]6O)C(C)(C)C5CC[C@]42C)O[C@@H](O)[C@]12C3CC(C)(C)[C@@H](OC(=O)/C=C/c1ccc(O)c(O)c1)[C@@H]2OC(=O)/C=C/c1ccccc1 (some centres undefined)
inactive: max response (CRL-7250) 3.23% | outcome (HEK293) | outcome (HaCat [1]) | outcome (KB-3-1) | outcome (NIH3T3) | outcome (HACAT [2]) inactive [at 9.27 µM] | outcome (HEK293T) inactive [at 9.27 µM]

CC(=O)OC[C@]12[C@H](OC(C)=O)C(=O)[C@@H]3[C@@H](OC(C)=O)[C@@]14O[C@@]3(C)COC(=O)c1cccnc1[C@@H](C)[C@H](C)C(=O)O[C@@H]([C@H](OC(C)=O)[C@@H]2OC(C)=O)[C@]4(C)O
inactive: max response (CRL-7250) 2.64% | outcome (HEK293) | outcome (HaCat [1]) | outcome (KB-3-1) | max response (NIH3T3) -8.22% | outcome (HACAT [2]) inactive [at 17.4 µM] | Potency (HEK293T)

CCC[C@@H]1C[C@@H](C(=O)N[C@@H]([C@H]2O[C@H](SC)[C@H](O)[C@@H](O)[C@@H]2O)[C@@H](C)O)N(C)C1
inactive: outcome (CRL-7250) | outcome (HEK293) | outcome (HaCat [1]) | outcome (KB-3-1) | outcome (NIH3T3) | outcome (HACAT [2]) | Potency (HEK293T)

COC(=O)CC[C@@H](C)[C@H]1CC[C@H]2[C@@H]3CC(=O)[C@H]4C[C@H](OC(C)=O)CC[C@]4(C)[C@H]3CC[C@]12C
inactive: max response (CRL-7250) -2.01% | outcome (HEK293) | outcome (HaCat [1]) | outcome (KB-3-1) | max response (NIH3T3) -0.377% | outcome (HACAT [2]) | Potency (HEK293T)

CC/C=C/CC1=C(CCCCCCCC(=O)O)CCC1=O
inactive: max response (CRL-7250) 0.164% | outcome (HEK293) | outcome (HaCat [1]) | max response (KB-3-1) 0.0316% | max response (NIH3T3) -0.116% | outcome (HACAT [2]) | Potency (HEK293T)

COc1cc(C(C)=O)ccc1O[C@@H]1O[C@H](CO[C@@H]2O[C@@H](C)[C@H](O)[C@@H](O)[C@H]2O)[C@@H](O)[C@H](O)[C@H]1O
inactive: max response (CRL-7250) -2.17% | outcome (HEK293) | outcome (HaCat [1]) | outcome (KB-3-1) | outcome (NIH3T3) | outcome (HACAT [2]) inactive [at 17.4 µM] | Potency (HEK293T)

C=C[C@H]1[C@H](O[C@@H]2O[C@H](CO)[C@@H](O)[C@H](O)[C@H]2O)OC=C(C(=O)OC)[C@H]1C[C@@H]1N[C@H](C(=O)O)Cc2c1[nH]c1ccccc21
inactive: max response (CRL-7250) 2.01% | outcome (HEK293) | outcome (HaCat [1]) | max response (KB-3-1) -4.8% | max response (NIH3T3) -2.92% | outcome (HACAT [2]) inactive [at 17.4 µM] | Potency (HEK293T)

O=C(CCCCc1ccc2ccccc2c1)C(F)(F)F
inactive: max response (CRL-7250) 3.49% | outcome (HEK293) | outcome (HaCat [1]) | max response (KB-3-1) 2.37% | outcome (NIH3T3) | outcome (HACAT [2]) inactive [at 92 µM] | Potency (HEK293T)

c1ccc(C(OC2CCN(CCCc3nn[nH]n3)CC2)c2ccccc2)cc1
inactive: outcome (CRL-7250) | outcome (HEK293) | outcome (HaCat [1]) | max response (KB-3-1) -3.18% | outcome (NIH3T3) | outcome (HACAT [2]) | Potency (HEK293T)
